# Sampled rows, rich in hits. Any-hit rate of the full collection: about 9%.
# JMJD2A Tudor inh – blocks the human JMJD2A Tudor domain. 4.4% of 390,000 active. O75164. AlphaScreen JMJD2A-Tudor / H3K4me3 peptide binding. Potency, µM (highest dose often 114 µM), inactives show at the top dose activity change, negative = inhibition, usual class: inhibitors; note: % is set by controls: 0 for no effect and ±100 for the full control effect; nearly all actives have a fitted effect of over 50% in size
# PLK1 PBD inh – PLK1 (human) polo-box domain binding inhibition; P53350; Plk1 PBD binding of FITC phosphopeptide, fluorescence polarization; Potency, µM, inactives show max response, negative = inhibition, usual class: inhibitors; 2.8% of 360,000 active; note: series mostly up to about 57 µM; % is set by controls: 0 for no effect and ±100 for the full control effect; nearly all actives have a fitted effect of over 65% in size
# HP1b chromo inh – HP1-beta chromodomain-methylated histone interaction inhibition; Potency, µM (titrated, usually from 114 µM), without a hit: at the highest dose activity change, negative = inhibition, actives largely listed as inhibitors; 0.56% of 390,000 active; AlphaScreen HP1-beta / biotin-H3K9me3 peptide binding; note: nearly all actives have a fitted effect of over 70% in size
# Target sequence (P83916 whole entry, looked up): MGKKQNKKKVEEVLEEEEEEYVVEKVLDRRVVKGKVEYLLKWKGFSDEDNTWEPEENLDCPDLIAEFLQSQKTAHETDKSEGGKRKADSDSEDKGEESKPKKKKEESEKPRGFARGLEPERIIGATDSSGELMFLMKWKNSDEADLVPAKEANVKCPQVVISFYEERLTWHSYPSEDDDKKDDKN
#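 Compound inhibition of the preformed complex between 50 nM HP1-beta and 50 nM biotinylated H3K9me3 peptide was read by AlphaScreen. Buffer was PBS pH 7.4 with 0.01% Tween-20. Incubations ran 30 min at room temperature, with 10 ug/mL donor/acceptor beads.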
# BAZ2B block – BAZ2B (human) inhibition; AlphaScreen BAZ2B-H3K14Ac peptide displacement; Potency, µM (doses to about 114 µM), inactives show top-dose activity change, negative = inhibition, hits mostly inhibitors; 4.4% of 360,000 active; note: % is set by controls: 0 for no effect and ±100 for the full control effect; nearly all actives have a fitted effect of over 60% in size
#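 Inhibition is scored as reduced AlphaScreen emission. The BAZ2B/b-H3(5-23)K14Ac complex (50 nM each) in PBS pH 7.4, 0.01% Tween-20 meets compound (up to 110 uM) for 30 min at RT before bead addition.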
# G9a block – G9a (human) methyltransferase inhibition; Q96KQ7; G9a H3K9 monomethylation, AlphaScreen, 2 h; Potency, µM (titrated, usually from 102 µM), for inactives: top-dose activity, negative = inhibition, actives largely listed as inhibitors; 8.8% of 350,000 active; AID 504332; note: % is set by controls: 0 for no effect and ±100 for the full control effect; nearly all actives have a fitted effect of over 75% in size
# Target sequence (Q96KQ7 913-1193 limits assumed): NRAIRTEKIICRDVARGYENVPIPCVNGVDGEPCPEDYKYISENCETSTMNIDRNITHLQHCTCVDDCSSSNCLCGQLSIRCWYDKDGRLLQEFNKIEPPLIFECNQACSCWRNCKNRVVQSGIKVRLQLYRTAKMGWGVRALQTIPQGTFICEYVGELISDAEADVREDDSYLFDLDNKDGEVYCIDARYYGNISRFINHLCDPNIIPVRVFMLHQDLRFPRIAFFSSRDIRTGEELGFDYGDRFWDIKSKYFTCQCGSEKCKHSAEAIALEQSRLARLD
#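 Step 1: enzyme (final 20 nM) with compound, 15 min RT. Step 2: substrate peptide 500 nM and SAM 20 uM, 2 h RT. Step 3: anti-H3K9me1 antibody and AlphaScreen beads, 10 min, then plate read.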
# ALOX12 inh – inhibitors of human 12S-lipoxygenase ALOX12; purified 12hLO, xylenol orange hydroperoxide absorbance; Potency, µM (highest dose often 108 µM), inactives show at the top dose activity change, negative = inhibition, hits mostly inhibitors; 1.1% of 580,000 active; AID 1671190; note: % is set by controls: 0 for no effect and ±100 for the full control effect
#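 Purified human 12hLO (150 nM final) in 25 mM Hepes, 0.01% Triton X-100, pH 7.0 was preincubated 15 min at room temperature with compound. Then 40 uM arachidonic acid was added, 30 min. Hydroperoxide was read by Fe-XO absorbance ratio 573/405 nm.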
# An asterisk follows results filed as active; u = inconclusive; x = no result shown; ! = not active in a repeat; [ ] = remark or other dose. Calls come from the whole dose curve; as a rule, active = well fitted curve in the direction sought with a large enough effect; inconclusive = small, poorly fitted or top-dose-only effect, or another doubt; inactive = no such curve, though single readings can be large; an effect the other way counts as inactive or inconclusive. Potency is the fitted concentration of half-maximal effect.
SMILES,JMJD2A Tudor inh,PLK1 PBD inh,HP1b chromo inh,BAZ2B block,G9a block,ALOX12 inh
COc1cccc(NC(=O)Cn2cc(C(=O)c3ccccc3)c3ccccc32)c1,-26.5%,x,16.2%,-16.7%,-10.6%[59 µM],0.0%
CCn1c(O)c(C=Nc2ccc(N3CCOCC3)cc2)c(=O)n(CC)c1=S,9.0%,21.2µM*,35.7%,7.9%,7.3%[59 µM],-6.7%
CC[C@H]1CN2CC[C@H]1C[C@@H]2CNS(=O)(=O)c1cccs1,x,x,x,x,x,-3.3%[176 µM]
O=c1[nH]c(=O)n(Cc2ccco2)c(O)c1C=NC1CC1,-14.4%,-8.1%,22.0%,3.8%,4.6%[59 µM],7.1%
O=c1[nH]c2ccccc2c(=O)n1-c1ccc(Cl)cc1Cl,-0.7%,5.1%,35.0%,-12.9%,-2.7%,-5.6%
CC[C@H](C)/C=C(C)/C=C/C1=CC2=C(Cl)C(=O)[C@](C)(OC(C)=O)C(=O)C2=CO1,79.4µM*,1.06µM*,u,x,x,x
C[C@@H]1CN([C@H](C)CO)C(=O)CCCn2nncc2CO[C@H]1CN(C)C(=O)Oc1cccc2ccccc12,x,-1.4%,x,x,x,75.7%
CCC1(CC)C(=O)NC(=O)N(c2ccccc2)C1=O,-6.8%,0.5%,27.1%,x,x,3.5%
CCN(CC)C(=O)Oc1ccc2cc(Br)ccc2c1,95.5%,-2.2%,171.8%,78.3%,108.0%[59 µM],-15.1%
CCOC(=O)/C(=N\Nc1ccccc1)N1CC1,-9.0%[11.4 µM],u,-8.6%,-2.3%,-34.9%,-19.8%
COc1ccccc1C=C1C(=O)NC(=S)NC1=O,20µM*,23.8µM*,u,x,x,u
CN(C)c1ccc(/C=C2\C(=O)NC(=O)N(CCc3ccc(F)cc3)C2=O)cc1,u,1.06µM*,27.9%,u,44.7µM*,15.8µM*
COc1ccc(-n2nc(C(=O)NCC(=O)N3CCC4(CC3)OCCO4)c3ccccc3c2=O)cc1,0.7%,-7.5%,-8.0%,7.8%,-1.2%,-11.1%
C[C@H](N)Cc1cccc(C(F)(F)F)c1,x,x,x,x,29.9µM*,x
O=[N+]([O-])/C=C/c1c(Cl)cccc1Cl,39.8µM*,2.67µM*,3.0%,x,x,1.8%
C=C(C)Cn1c(-c2cccc([N+](=O)[O-])c2)n[nH]c1=S,8.91µM*,-16.3%,11.0%,-15.7%,12.6µM*,u
Fc1ccc(CNCCc2c[nH]c3ccccc23)cc1,u,-16.0%,25.6%,u,u,0.0%
COc1ccc(N2C(=O)CC(N3CCC(n4c(=O)[nH]c5ccccc54)CC3)C2=O)cc1 (stereo unspecified),-5.8%,-5.7%,56.1%,3.0%,39.8µM*,16.3%
COC(=O)C1=C(c2ccc(F)cc2OCc2ccccc2)C[C@@H]2CC[C@H]1N2C(=O)NCc1ccc(N(C)C)cc1,22.4µM*,-7.9%,u,10µM*,18.6%[2.33 µM],1.9%
CC1OC(C)OC(C)O1 (stereo unspecified),x,x,x,x,0.5%[12.7 µM],x
Cc1nn(C2CCOC(C)(C)C2)c2c1C(c1ccc(OC(C)C)cc1)SCC(=O)N2 (stereo unspecified),-19.3%,-18.7%,20.2%,9.1%,7.6%[12.7 µM],0.0%
Oc1ccccc1/C=N/NP(=S)(c1ccccc1)c1ccccc1,-33.3%,-17.6%,63.0%,x,70.3%,20.2%
COC(=O)C1=C(c2cccc(OCc3ccccc3)c2)C[C@@H]2CC[C@H]1N2C(=O)NCc1ccc(C(C)(C)C)cc1,-24.6%,-8.6%,21.3%,-3.6%,1.7%[0.501 µM],-5.6%
Cc1cc2ccccc2n1CCNC(=O)COc1ccccc1,20µM*,-22.9%,u,u,50.1µM*,u
Cc1ccnc(-n2c(C)cc(C=C3C(=O)N(C)C(=S)N(C)C3=O)c2C)c1,u,1.19µM*,u,u,31.6µM*,u
SMILES,JMJD2A Tudor inh,PLK1 PBD inh,HP1b chromo inh,BAZ2B block,G9a block,ALOX12 inh
CC[C@H]1CN2CC[C@H]1C[C@@H]2COC(=O)Nc1cc(OC)cc(OC)c1,x,x,x,x,x,-1.4%[176 µM]
Cc1cnc[nH]1,-19.3%,-9.8%,13.8%,6.7%,6.4%[0.501 µM],-0.9%
S=c1[nH]c2cc(Br)cnc2[nH]1,20µM*,13.4µM*,u,-23.8%,3.16µM*,39.8µM*
COc1ccc2c(c1)CCC1C2CC[C@@]2(C)C1CC[C@@H]2NCCCCCCN1C(=O)C=CC1=O (stereo partly specified),x,x,x,x,2.51µM*,x
CCCCCCn1c(O)c(C=Nc2c(C)n(C)n(-c3ccccc3)c2=O)c(=O)[nH]c1=O,2.0%,1.9%,17.7%,-32.3%,-22.1%[12.7 µM],400.3%
CCn1c(O)c(C=Nc2ccc(N3CCOCC3)c(Br)c2)c(=O)n(CC)c1=S,-1.5%,-0.8%,54.4%,48.7%,42.6%[59 µM],-23.1%
Cn1ccnc1P(=S)(c1nccn1C)c1nccn1C,31.6µM*,-3.3%,3.8%,u,3.55µM*,3.6%
CC[C@H]1CN2CC[C@H]1C[C@@H]2CNC(=O)Nc1cccc(C#N)c1,x,x,x,x,x,27.7%[176 µM]
COc1ccc(C2NCc3ccccc3-n3cccc32)cc1 (stereo unspecified),u,2.0%,-15.2%,u,70.8µM*,6.1%
O=C(Nc1ccccc1)[C@H]1CN2CCC1C[C@@H]2Cn1cc(CSc2ccccc2)nn1 (stereo partly specified),x,x,x,x,x,42.5%[176 µM]
COc1cccc(C(=O)C2CCCN(Cc3cnn(C(C)C)c3)C2)c1 (stereo unspecified),6.9%,0.3%,24.5%,-10.4%,23.0%,-1.4%
CC(C)N1CCOC(c2ccc(O)c(O)c2)C1 (stereo unspecified),x,2.1%,x,x,x,u
Cc1ccccc1C(O)(c1ccccc1C)C1CN2CCC1CC2 (stereo unspecified),x,x,x,x,x,1.5%
CC(C)(C)c1cc([N+](=O)[O-])cc(C(C)(C)C)c1O,-21.0%,26.7µM*,-12.4%,-9.0%,-23.6%,-33.2%
C[N+](C)(C)CCOC(=O)CBr,-18.0%,-17.8%,15.4%,11.3%,25.1µM*!,u
OC(COCc1ccc(Cl)cc1)CN1CC=C(c2ccccc2)CC1 (stereo unspecified),1.12µM*!,-17.8%,u,50.1µM*,u,u
O=C(O)c1ccccc1SSc1ccccc1C(=O)O,2.3%,11.9µM*,55.8%,-4.0%,28.2µM*,u
Oc1ccc(-c2ccccc2)cc1,x,x,x,x,x,-29.1%
